# A selection: hits, their analogues and other compounds. The true share with any hit is near 3.5%.
# TEAD-YAP block – TEAD-YAP interaction inhibition, primary screen, TEAD-YAP interaction inhibitor project, luminescence, HEK-TIYL cells; TEAD-Gal4/YAP UAS-luciferase luminescence; 640,000 tested, 1.4% active; inhibition, % at 9.12 µM; in the data active = inhibition above about 32%;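 note: 0% = median of test compound wells and 100% = reference inhibitor wells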
# MITF primary – MITF inhibitors, primary screen, biochemical, AlphaScreen, human. AlphaScreen MITF homodimerization, bead proximity signal. inhibition, % at 2.6 µM. 650,000 tested, 0.91% active. AID 1259374, 2018; in the data active = inhibition above about 50%;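 note: 0% = vehicle wells with protein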
# GPR151 ag – activators of human GPR151, primary screen, cell-based, PathHunter beta-arrestin, luminescence | PathHunter beta-arrestin GPR151 cells | G-protein coupled receptor 151 (Homo sapiens), Q8TDV0 | activation, % at 11.2 µM | AID 1508602, 2020 | 650,000 tested, 1% active; in the data active = activation above about 4.9%;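 note: 0% = median of compound wells and 100% = cells with positive control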
# FBW7 activator – FBW7 E3 ligase activators, primary screen, biochemical, AlphaScreen, human. F-box/WD repeat-containing protein 7 (Homo sapiens), Q969H0. AlphaScreen FBW7–phospho-cyclin E peptide binding, activator screen. normalized activity (activation), % at 26.1 µM. 650,000 tested, 0.13% active. AID 1259310, 2017; in the data active = normalized activity above about 1.9%;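 note: purified mutant Fbw7 with reduced substrate affinity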
# * = called active by the depositor.
SMILES,TEAD-YAP block,MITF primary,GPR151 ag,FBW7 activator
CC(C)CC(NCC(O)Cn1c2ccccc2c2ccccc21)C(=O)O (stereo not drawn),0,-7,1,0
O=C(NCCCN1CCCC1=O)C1CCN(c2ccc(Nc3nccc4ccccc34)nn2)CC1,-6,18,-1,0
O=C(NCCc1ccccc1)C1CCCN(C(=O)N2CCOc3ccccc32)C1 (stereo not drawn),-11,-5,-2,0
Cc1ccc2c(c1)CC(C(=O)Nc1ccc(-c3cn[nH]c3)cc1OCCN(C)C)CO2 (stereo not drawn),-1,23,0,0
Cc1ncn(-c2ccc(Nc3nccc(-c4ccc(N5CCCC(O)C5)c(C#N)c4)n3)cc2)n1 (stereo not drawn),35*,-6,2,0
O=C(c1cc(Br)ccc1Cl)N1CCN=C1SCc1cccnc1,3,-12,0,0
O=C1NCCN(CCCc2ccccc2)C1CC(=O)N1CCN(c2ncccn2)CC1 (stereo not drawn),-9,-8,0,0
Nc1nc(Nc2ccncn2)nc2c1ncn2-c1ccccc1,-10,-4,0,4.2*
O=c1oc2ccc(Cl)cc2nc1/C=C(\O)c1ccc(Cl)cc1,-8,14,-2,0
COc1ccc2cc(CN(Cc3ccco3)C(=O)Nc3ccccc3OC)c(=O)[nH]c2c1,54*,16,-1,0
Oc1ccccc1CNCc1ccccn1,-5,76*,0,-1
COC(=O)C1=CN(Cc2ccc(F)cc2)C=C(C(=O)OC)C1c1cccc(F)c1,-3,8,0,0
C=CCn1c(Cl)c(C=O)s/c1=N\S(=O)(=O)c1cccs1,60*,6,-2,0
CCCCC(=O)OCCCN1C(=O)c2cccc3c(N4CCCCC4)ccc(c23)C1=O,0,-2,1,0
Cc1cccc(-n2c(=O)c3ccccc3n(CC(=O)N3CCCCC3C)c2=O)c1 (stereo not drawn),7,-12,1,0
N#Cc1c(NC(=O)c2nn3c(C(F)(F)F)cc(-c4ccccc4)nc3c2Br)sc2c1CCCCC2,-5,-16,1,0
Oc1c(C(Nc2ccccn2)c2ccco2)ccc2cccnc12 (stereo not drawn),63*,28,1,0
COCCn1c(C)cc(C(=O)CN2C(=O)NC(C)(c3ccc(C(C)(C)C)cc3)C2=O)c1C (stereo not drawn),36*,2,1,0
COc1ccc(-c2nnc(SCC(=O)c3ccccc3F)o2)cc1,-21,13,-1,0
c1cc(Cn2cncn2)cc(Nc2nccc(-c3cncc(N4CCOCC4)c3)n2)c1,92*,14,0,1
CC(=O)Nc1ccc(Nc2ncnc3nc(Nc4ccc(N5CCOCC5)cc4)[nH]c23)cc1,0,10,1,0
CC(C)CC(NC(=O)c1ccccc1)C(=O)OCC(=O)Nc1ncc(Br)cc1Br (stereo not drawn),1,-7,-1,0
O=[N+]([O-])c1ccccc1OCCCCN1CCCC1,0,13,0,0
CCC(=O)N1CCCc2ccc(NS(=O)(=O)c3ccc(OC)c(F)c3)cc21,58*,10,2,0
O=C(c1cccc(S(=O)(=O)N2CCCC2)c1)c1cccc(S(=O)(=O)N2CCCC2)c1,33*,-8,2,0
SMILES,TEAD-YAP block,MITF primary,GPR151 ag,FBW7 activator
Cc1ccc(C(C)C(=O)NCCn2nc(-c3cccs3)ccc2=O)cc1 (stereo not drawn),8,11,1,0
CCOC(=O)c1cnc2ccc(C)cc2c1NCCN1CCOCC1,-6,-2,-1,0
Cc1nc2ccccn2c1C(=O)N/N=C/c1c(O)ccc2ccccc12,71*,30,-1,-1
Cc1sc2ncnc(Nc3ccc(-c4ccccc4)cc3)c2c1C,-7,-4,-1,0
Nc1nonc1N=NN(Cc1ccc(Cl)cc1Cl)c1nonc1N,10,73*,2,0
Cc1ccccc1OCC(O)Cn1c(N2CCNCC2)nc2c1c(=O)[nH]c(=O)n2C (stereo not drawn),7,-8,0,0
NC(=NCc1ccccc1)c1cccc([N+](=O)[O-])c1,6,-5,0,0
O=C1NC(=S)N/C1=C/c1ccc(-c2ccc3c(c2)C(=O)OC3)o1,4,-43,-1,2.5*
C=CCNC(=O)c1ccc(OCC(=O)C2CC2)cc1,-1,0,0,0
COc1ccc2cc(CN(Cc3ccccc3)C(=O)c3ccncc3)c(=O)[nH]c2c1,51*,-7,1,0
Cc1nc2c3ccccc3nc(SCC(=O)Nc3cc(C)[nH]n3)n2n1,56*,7,1,0
O=C1c2ccccc2C(=O)C12OC(c1ccc(Br)cc1)C1(C(=O)c3ccccc3C1=O)C2c1ccc(F)cc1 (stereo not drawn),-5,63*,0,0
